Assay results as given in PubChem BioAssay (EPA / NIEHS).
Inconclusive results are not listed. The source made the active and inactive calls. The calls were made as follows, unless noted: active = hit-call score of the fitted dose curve at least 0.9, where 1 is the maximum; inactive = score below 0.9.

Legend:
[1] = biological target: Cellular tumor antigen p53 (Homo sapiens) (UniProt P04637); assay: TOX21_p53_BLA_p2_ratio: Tox21 HCT-116 p53 Agonism Beta-lactamase Assay, Ratio, Phase 2 (AID 2283592; active = hit-call score of the fitted dose curve at least 0.9, where 1 is the maximum)
In short: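 In this cell-based reporter format, HCT116 cells were dosed with chemicals delivered from DMSO by 217-fold dilution and incubated 16 h at 37C. Emission at 460 and 530 nm after 2 h CCF4-AM loading provided the ratio, fitted upward versus DMSO.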

[2] = TOX21_p53_BLA_p3_viability: Viability Assessment in the Tox21 HCT-116 p53 Agonism Beta-lactamase Assay, Phase 3 (AID 2283593; active = hit-call score of the fitted dose curve at least 0.9, where 1 is the maximum;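 also: cells exposed to compound for 16 h before reading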)
In short: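 HCT116 cells, 4000/well, dosed 5 h after plating by pin transfer (217-fold dilution from DMSO stock) and incubated 16 h at 37C, 5% CO2. Viability read as ATP luminescence with CellTiter-Glo after 30 min at room temperature.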

[3] = biological target: Cellular tumor antigen p53 (Homo sapiens) (UniProt P04637); assay: TOX21_p53_BLA_p3_ratio: Tox21 HCT-116 p53 Agonism Beta-lactamase Assay, Ratio, Phase 3 (AID 2283596; active = hit-call score of the fitted dose curve at least 0.9, where 1 is the maximum)
In short: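 HCT116 p53-bla cells (4000/well) given compound in DMSO (217-fold dilution) after 5 h, incubated 16 h at 37C. CCF4-AM substrate 2 h at room temperature; 460/530 nm emission ratio, gain fitted against DMSO.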

[4] = TOX21_p53_BLA_p4_viability: Viability Assessment in the Tox21 HCT-116 p53 Agonism Beta-lactamase Assay, Phase 4 (AID 2283597; active = hit-call score of the fitted dose curve at least 0.9, where 1 is the maximum;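 also: hits lower the luminescence signal meaning cytotoxicity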)
In short: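 We seeded HCT116 p53 reporter cells at 4000/well and waited 5 h. We then added compounds in DMSO at a 217-fold dilution and incubated for 16 h. Viability was read as CellTiter-Glo luminescence after 30 min at RT.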

[5] = biological target: Cellular tumor antigen p53 (Homo sapiens) (UniProt P04637); assay: TOX21_p53_BLA_p5_ratio: Tox21 HCT-116 p53 Agonism Beta-lactamase Assay, Ratio, Phase 5 (AID 2283599; active = hit-call score of the fitted dose curve at least 0.9, where 1 is the maximum)
In short: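 HCT-116 p53-bla cells (4000/well) plated 5 h, dosed with compound (217-fold DMSO dilution) for 16 h at 37 C; CCF4-AM substrate 2 h at room temperature. Activity is the 460/530 nm emission ratio (405 nm excitation), fitted in gain-of-signal direction versus DMSO.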

[6] = biological target: Cellular tumor antigen p53 (Homo sapiens) (UniProt P04637); assay: TOX21_p53_BLA_p4_ratio: Tox21 HCT-116 p53 Agonism Beta-lactamase Assay, Ratio, Phase 4 (AID 2283601; active = hit-call score of the fitted dose curve at least 0.9, where 1 is the maximum)
In short: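 HCT-116 p53 beta-lactamase reporter cells (4000/well) preincubated 5 h, then compound (217-fold dilution of DMSO stock) for 16 h at 37C. CCF4-AM substrate added 2 h at room temperature; 460/530 nm emission ratio fitted upward versus DMSO.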

[7] = CCTE_Shafer_MEA_dev_firing_rate_mean: CCTE's Neural Network Formation Assay for Mean Firing Rate, Shafer Lab (AID 2284031)
In short: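 Primary rat cortical neurons on 48-well, 16-electrode MEAs (PEI-coated, laminin at plating), exposed from day 0 with compound renewed at DIV 5 and 9. Spikes recorded DIV 5, 7, 9, 12; well-mean firing rate collapsed to trapezoidal AUC, loss-of-signal vs DMSO.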

[8] = CCTE_Shafer_MEA_dev_per_burst_spike_percent: CCTE's Neural Network Formation Assay for Percent of Spikes in a Burst, Shafer Lab (AID 2284032)
In short: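 Rat primary cortical neurons on 16-electrode MEA wells, dosed from plating day 0 for 12 days with renewal on DIV 5 and 9; spikes-in-bursts percentage averaged over bursting electrodes, collapsed as AUC across days 5, 7, 9, 12; loss direction versus DMSO.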

[9] = CCTE_Shafer_MEA_dev_active_electrodes_number: CCTE's Neural Network Formation Assay for Number of Active Electrodes, Shafer Lab (AID 2284040; active = hit-call score of the fitted dose curve at least 0.9, where 1 is the maximum;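 also: potency for loss of active electrodes versus DMSO so lower counts are hits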)
In short: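 Rat cortical primary cultures, 1.5 x 10^5 cells/well, PEI-coated MEA, laminin drop. Continuous exposure DIV 0–12; full media/compound change DIV 5, 9. Readout: electrodes with mean firing ≥5 spikes/min; AUC across days; loss vs DMSO.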

[10] = CCTE_Shafer_MEA_dev_burst_rate: CCTE's Neural Network Formation Assay for Burst Rate, Shafer Lab (AID 2284042)
In short: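 Primary rat cortical neurons on PEI-coated 48-well MEA plates (laminin added with cells at plating) (16 electrodes/well), exposed from plating to day 12, dosing renewed at DIV 5 and 9. Burst rate averaged over active electrodes, recorded DIV 5, 7, 9, 12, summarized as AUC; loss versus DMSO.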

[11] = CCTE_Shafer_MEA_dev_bursting_electrodes_number: CCTE's Neural Network Formation Assay for Number of Bursting Electrodes, Shafer Lab (AID 2284043; active = hit-call score of the fitted dose curve at least 0.9, where 1 is the maximum;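 also: potency is for loss of bursting electrodes relative to DMSO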)
In short: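 Primary rat cortical neurons plated on 16-electrode MEA wells, exposed from day 0 with compound renewed at DIV 5 and 9. Electrodes bursting ≥1 burst per 2 min counted on days 5, 7, 9 and 12; trapezoidal AUC across days, fitted for loss versus DMSO.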

[12] = CCTE_Shafer_MEA_dev_per_burst_interspike_interval: CCTE's Neural Network Formation Assay for Burst Interspike Interval, Shafer Lab (AID 2284044)
In short: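 Readout is the average time between spikes inside single-electrode bursts, taken as a well mean across bursting electrodes. Cortical neurons from rat developed networks on MEA plates under continuous 12-day exposure; recordings on days 5, 7, 9 and 12 were integrated by trapezoidal AUC.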

[13] = CCTE_Shafer_MEA_dev_burst_duration_mean: CCTE's Neural Network Formation Assay for Mean Burst Duration, Shafer Lab (AID 2284045)
In short: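 Primary rat cortical neurons on 48-well 16-electrode MEA plates, exposed from day 0 with renewal at DIV 5 and 9; spontaneous activity recorded on days 5, 7, 9, 12. Well-mean burst duration across bursting electrodes, collapsed as trapezoidal AUC; DMSO baseline.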

[14] = CCTE_Shafer_MEA_dev_interburst_interval_mean: CCTE's Neural Network Formation Assay for Mean Interburst Interval, Shafer Lab (AID 2284046);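 also: well-mean interburst interval of bursting electrodes as AUC over four recording days; curve fitted for decrease in interburst interval relative to DMSO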
In short: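 Recordings on days 5, 7, 9 and 12 give well-mean interburst interval across actively bursting electrodes, summarized as area under the curve. Cultures: rat cortical neurons, continuous exposure from day 0, compound renewed at feeds; decrease analyzed versus DMSO.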

[15] = CCTE_Shafer_MEA_dev_inter_network_spike_interval_mean: CCTE's Neural Network Formation Assay for Mean Inter-network Spike Interval, Shafer Lab (AID 2284047)
In short: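 Primary rat cortical neurons on 16-electrode MEA wells, exposed from plating day 0 through DIV 12, compound renewed at DIV 5 and 9 media changes. Mean interval between network-spike peaks recorded DIV 5, 7, 9, 12; collapsed as trapezoidal AUC, fitted downward versus DMSO.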

[16] = CCTE_Shafer_MEA_dev_network_spike_number: CCTE's Neural Network Formation Assay for Number of Network Spikes, Shafer Lab (AID 2284048)
In short: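 Primary rat cortical neurons on PEI/laminin 48-well MEA plates, dosed from plating day 0 for 12 days, renewed at DIV 5 and 9. Network spike counts recorded DIV 5, 7, 9, 12, collapsed as trapezoidal AUC; DMSO baseline.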

[17] = CCTE_Shafer_MEA_dev_network_spike_peak: CCTE's Neural Network Formation Assay for Mean Number of Electrodes in Network Spike, Shafer Lab (AID 2284049);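 also: fitted for loss of signal meaning fewer electrodes in network spikes than DMSO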
In short: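 Network-spike peak electrode count from recordings on days 5, 7, 9 and 12 was combined as trapezoidal area under the curve. Rat cortical cultures were treated continuously from plating, with compound renewed at each feed (DIV 5, 9); fits versus DMSO.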

[18] = CCTE_Shafer_MEA_dev_spike_duration_mean: CCTE's Neural Network Formation Assay for Mean Spike Duration, Shafer Lab (AID 2284051);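 also: mean network spike duration pooled as area under curve over DIV 5 to 12 recordings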
In short: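 Primary rat cortical neurons on 16-electrode MEA wells (PEI-coated, laminin in plating drop), exposed from plating through DIV 12 with compound renewed at DIV 5 and 9. Mean network-spike duration recorded DIV 5, 7, 9, 12; trapezoidal AUC across days, DMSO baseline.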

[19] = CCTE_Shafer_MEA_dev_network_spike_duration_std: CCTE's Neural Network Formation Assay for Standard Deviation of Network Spike Duration, Shafer Lab (AID 2284052);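 also: area under curve of spike duration SD across recording days 5 to 12; hits are decreases in network spike duration SD versus DMSO vehicle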
In short: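 Primary rat cortical neurons on PEI-coated 16-electrode MEA wells, exposed from plating day 0 through day 12 with compound renewed at DIV 5 and 9. Network spike duration SD recorded on days 5, 7, 9, 12, collapsed as trapezoidal AUC; loss-of-signal fit versus DMSO.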

[20] = CCTE_Shafer_MEA_dev_per_network_spike_spike_number_mean: CCTE's Neural Network Formation Assay for Mean Number of Spikes in a Network Spike, Shafer Lab (AID 2284053)
In short: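 Primary rat cortical neurons on 48-well, 16-electrode MEA plates were exposed from plating to DIV 12, with dosing renewed on DIV 5 and 9. Spikes per network spike (0.05 s peak window) were recorded on DIV 5, 7, 9 and 12 and collapsed as trapezoidal AUC versus DMSO.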

[21] = CCTE_Shafer_MEA_dev_per_network_spike_spike_percent: CCTE's Neural Network Formation Assay for Percent of Spikes in a Network Spike, Shafer Lab (AID 2284054)
In short: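 Rat primary cortical neurons were grown on 48-well MEA plates (16 electrodes/well), exposed from plating day 0 through day 12, with treatment renewed on DIV 5 and 9. Percent of spikes within 0.05 s network-spike peaks was measured, summarised as AUC across days 5, 7, 9, 12.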

[22] = CCTE_Shafer_MEA_dev_LDH: CCTE's Lactate Dehydrogenase Assay for Cytotoxicity in the Neural Network Formation Assay, Shafer Lab (AID 2284068; active = hit-call score of the fitted dose curve at least 0.9, where 1 is the maximum;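 also: exposure for twelve days from plating with re-dosing on DIV 5 and 9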)
In short: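 Primary rat cortical neurons were plated on PEI/laminin MEA plates and exposed from day 0 for twelve days, with compound renewed at DIV 5 and 9. Cytotoxicity was determined by spectrophotometric LDH assay relative to DMSO.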

[23] = CCTE_Shafer_MEA_dev_AB: CCTE's Alamar Blue Assay for Cytotoxicity in the Neural Network Formation Assay, Shafer Lab (AID 2284083; active = hit-call score of the fitted dose curve at least 0.9, where 1 is the maximum;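 also: twelve days of exposure from plating with re-dosing on DIV 5 and 9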)
In short: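 Primary rat cortical neurons on PEI-coated 48-well MEA plates, 1.5 x 10^5 cells/well in laminin drop; compound exposure from day 0 of plating for twelve days, renewed at medium changes on DIV 5 and 9. Viability read as resazurin reduction by fluorescence, relative to DMSO.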

[24] = CCTE_Shafer_MEA_dev_mutual_information_norm: CCTE's Neural Network Formation Assay for Mutual Information Normalization, Shafer Lab (AID 2284091)
In short: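 Primary rat cortical neurons on PEI-coated 48-well MEA plates, 1.5 x 10^5 cells/well, exposed from day 0 through day 12 with re-dosing at DIV 5 and 9. Mutual information between electrodes recorded days 5, 7, 9, 12; trapezoidal AUC, loss-of-signal fit versus DMSO.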

[25] = CCTE_Shafer_MEA_dev_correlation_coefficient_mean: CCTE's Neural Network Formation Assay for Mean Correlation Coefficient, Shafer Lab (AID 2284093)
In short: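 Spontaneous activity recorded on days 5, 7, 9 and 12 post-plating; pairwise spike correlations are averaged across active electrodes and collapsed to an area-under-curve. Rat cortical cultures are dosed from plating through 12 days, with compound renewed at media changes.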

[26] = UKN2_HCS_IMR90_neural_migration: University of Konstanz (UKN) Leist Lab Neural Crest Cell Migration Assay in human induced IMR90 Pluripotent Stem Cells (UKN2) (AID 2284204); settings: actives raise or lower the signal
In short: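 iPSC-derived IMR90 neural crest cells seeded around stoppers on PLO/laminin/fibronectin; migration started in N2-S medium with EGF/FGF, compounds added after 24 h for 24 h. Migration into cell-free area imaged after calcein-AM/Hoechst staining; bidirectional fit versus DMSO.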

[27] = IUF_NPC1b_proliferation_BrdU_72hr: Leibniz Research Institute for Environmental Medicine (IUF) 72-hour Neural Progenitor Cell Bromodeoxyuridine (BrdU) Proliferation Assay (NPC1b) (AID 2284207)
In short: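 BrdU luminescence ELISA quantified DNA synthesis over the last 16 h of a 72 h exposure, fitted against DMSO. Primary hNPC spheres from gestational week 16-19 cortex grown with EGF/FGF at 37C, pH 7.2-7.6.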

[28] = IUF_NPC1a_proliferation_area_72hr: Leibniz Research Institute for Environmental Medicine (IUF) 72-hour Neural Progenitor Cell Proliferation Area Assay (NPC1a) (AID 2284208)
In short: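 hNPC spheres (human fetal cortex, GW 16-19), one per poly-Hema U-bottom well; EGF+FGF medium; dosed day 0, no re-dosing; 72 h, 37C, 5% CO2; phase-contrast sphere area; DMSO = baseline; minus-GF = positive ctrl.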

Measured: AC50

Chain of Cellular tumor antigen p53 (Homo sapiens) (P04637 whole entry, looked up): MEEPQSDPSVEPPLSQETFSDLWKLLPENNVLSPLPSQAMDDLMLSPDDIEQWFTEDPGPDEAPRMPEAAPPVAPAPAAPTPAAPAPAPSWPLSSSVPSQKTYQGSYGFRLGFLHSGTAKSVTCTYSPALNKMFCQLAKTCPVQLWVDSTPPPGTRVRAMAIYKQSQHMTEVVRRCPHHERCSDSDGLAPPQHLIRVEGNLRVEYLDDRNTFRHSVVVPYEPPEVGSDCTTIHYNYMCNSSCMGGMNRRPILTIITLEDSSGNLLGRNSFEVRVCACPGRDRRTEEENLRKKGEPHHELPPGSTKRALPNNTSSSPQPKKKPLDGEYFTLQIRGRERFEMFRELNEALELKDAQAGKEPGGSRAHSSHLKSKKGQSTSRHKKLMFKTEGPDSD

[Cl-].[Cl-].[NH2-].[NH2-].[Pt+4]
inactive: [1] | [2] | [3] | [4] | [5] | [6] | [7] | [8] | [10] | [12] | [13] | [14] | [15] | [16] | [18] | [19] | [20] | [21] | [23] | [24] | [25] | [26]
active: [9] 10.4 µM | [11] 5.08 µM | [17] 9.92 µM | [22] 81 µM | [27] 5.68 µM | [28] 34.9 µM
